High-throughput results (PubChem)
This is a sample that favours compounds with a hit; in the whole collection about 21% have one here.
TDP1 cell CPT – qHTS for Inhibitors of human tyrosyl-DNA phosphodiesterase 1 (TDP1): qHTS in cells in presence of CPT; Potency, µM (series often up to 46.2 µM), for inactives: at the top dose activity change, negative = growth inhibition, most hits filed as inhibitors; hit rate 12% among 420,000; chicken DT40 Tdp1-/-;hTDP1 cells + 20 nM CPT, ATP luminescence, 48 h; note: potency is the fitted concentration of half-maximal effect; nearly all actives have a fitted effect of over 55% in size
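Chicken DT40 Tdp1-/- cells stably complemented with human TDP1 were seeded at 400 cells/well in medium containing 20 nM camptothecin, exposed to pin-transferred compounds, and grown at 37 °C for at least 48 hr. Viability was read as ATP luminescence.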
IL-1B inflam inh – qHTS for Inhibitors of Inflammasome Signaling: IL-1-beta AlphaLISA Primary Screen; THP-1 LPS/ATP IL-1B secretion, AlphaLISA, 16 h; hits give low values; activity change, % at 57.5 µM; hit rate 4.7% among 360,000; AID 743279, 2014; in the data active = activity change below about -50%; inconclusive = mostly about -30% to -49%
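THP-1 cells pretreated 1 hr with compounds (up to 57.5 uM final), then stimulated with LPS (250 ng/mL final) plus ATP (1.25 mM final); secreted IL-1B measured by AlphaLISA after 16 hr, decreased signal indicating inhibition.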
Gal4-VP16 FLuc – VP16 counterscreen qHTS for inhibitors of ROR gamma transcriptional activity; Drosophila S2 Gal4-VP16 UAS-luciferase, luminescence, 20 h; Potency, µM (series often up to 53.6 µM), without a hit: top-dose activity, negative = inhibition, hits mostly inhibitors; hit rate 3.5% among 310,000; AID 2546, 2010;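 note: Gal4-VP16 expression switched on by copper sulfate through the metallothionein promoter; potency is the fitted concentration of half-maximal effect; nearly all actives have a fitted effect of over 50% in size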
DT40 TDP1 no CPT – qHTS for Inhibitors of human tyrosyl-DNA phosphodiesterase 1 (TDP1): qHTS in cells in absence of CPT | DT40 Tdp1-/- hTDP1 cells, no CPT, ATP luminescence, 48 h | Potency, µM (top dose mostly 46.2 µM), for the others: top-dose activity change, negative = growth inhibition, usual class: inhibitors | hit rate 15% among 420,000; note: potency is the fitted concentration of half-maximal effect; nearly all actives have a fitted effect of over 55% in size
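A cellular qHTS used chicken DT40 cells lacking endogenous Tdp1 but carrying stably transfected human TDP1. Compounds were applied without camptothecin, and cell growth kinetics were judged by ATP-dependent luminescence after ≥48 hr.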
RORgamma inh – qHTS for inhibitors of ROR gamma transcriptional activity; Drosophila S2 Gal4-RORgamma UAS-luciferase reporter, 20 h; Potency, µM (doses to about 53.6 µM), for inactives: top-dose activity change, negative = inhibition, usual class: inhibitors; hit rate 5.4% among 310,000; AID 2551, 2010; note: potency is the fitted concentration of half-maximal effect; nearly all actives have a fitted effect of over 60% in size
Target sequence (P51450 whole entry, looked up, the tested form may be a part): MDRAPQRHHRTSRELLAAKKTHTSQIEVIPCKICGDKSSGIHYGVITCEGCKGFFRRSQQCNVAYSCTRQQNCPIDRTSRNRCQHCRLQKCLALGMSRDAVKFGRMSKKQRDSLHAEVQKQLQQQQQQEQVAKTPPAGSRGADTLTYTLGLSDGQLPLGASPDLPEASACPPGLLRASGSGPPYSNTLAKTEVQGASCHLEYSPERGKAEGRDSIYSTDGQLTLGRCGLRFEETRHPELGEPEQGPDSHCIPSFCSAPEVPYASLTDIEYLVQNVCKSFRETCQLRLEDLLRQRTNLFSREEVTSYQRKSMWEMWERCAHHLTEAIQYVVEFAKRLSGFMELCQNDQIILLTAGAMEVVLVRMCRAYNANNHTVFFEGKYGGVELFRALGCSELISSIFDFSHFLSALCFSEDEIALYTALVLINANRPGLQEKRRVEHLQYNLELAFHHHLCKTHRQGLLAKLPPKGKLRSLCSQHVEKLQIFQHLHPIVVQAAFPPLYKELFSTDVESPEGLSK
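Drosophila Schneider cells stably carrying a metallothionein-driven Gal4 DBD–ROR gamma fusion and a UAS-Photinus luciferase reporter were exposed to compound for 1 hr, then induced with copper sulfate (700 uM final) for 20 hr at ambient temperature before luminescence reading.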
ELG1 DNA repair – qHTS screen for small molecules that inhibit ELG1-dependent DNA repair in human embryonic kidney (HEK293T) cells expressing luciferase-tagged ELG1; HEK293T ELG1-luciferase reporter, luminescence, 16 h; DNA damage induced by 5-fluorouridine; Potency, µM (titrated, usually from 46.1 µM), inactives show at the top dose activity change, negative = inhibition, hits mostly inhibitors; hit rate 2.3% among 330,000; note: potency is the fitted concentration of half-maximal effect; nearly all actives have a fitted effect of over 55% in size
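5-Fluorouridine DNA damage + compound/DMSO, 2,000 cells/well, 16 h, 37 °C/5% CO2. ONE-Glo, 30 min RT, luminescence. Readout = decrease in reporter signal.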
The depositor's hits bear a star; i = inactive; ? = inconclusive; / = not tested or not shown. Unless noted, calls come from the whole dose curve; as a rule, active = well fitted curve in the direction sought with a large enough effect; inconclusive = small, poorly fitted or top-dose-only effect, or another doubt; inactive = no such curve, though single readings can be large; an effect the other way counts as inactive or inconclusive. % is set by controls: 0 for no effect and ±100 for the full control effect.

SMILES	TDP1 cell CPT	IL-1B inflam inh	Gal4-VP16 FLuc	DT40 TDP1 no CPT	RORgamma inh	ELG1 DNA repair
COc1ccccc1NC(=O)c1c(NCc2ccc(C)o2)sc2c1CCC(C)C2 (stereo unspecified)	18µM*	/	/	?	/	/
CCOC(=O)N1CCC(NC(=O)c2ccc3c(c2)N(Cc2ccccc2)CCS3)CC1	18µM*	32	-7%	15µM*	19%	15µM*
CN(C(=O)c1ccc(NC(=O)Cc2cccc(NC(=O)C3CCN(C(=O)CCc4ccccc4)CC3)c2)cc1)C1CCCC1	?	-5	/	?	/	?
COc1cccc(-c2cc(C(=O)N3CCN(C(c4ccccc4)c4ccccc4)CC3)no2)c1	21µM*	-9	4%	26µM*	14%	-13%
Cc1ccc(S(=O)(=O)Nc2ccc3c(c2)C(=O)N([C@H](C)CO)C[C@H](C)[C@H](CN(C)C(=O)Nc2cccc4ccccc24)OCCCC[C@@H](C)O3)cc1	21µM*	-2	/	15µM*	/	/
O=C(Cn1c(NCCCO)nc2ccccc21)c1ccco1	-31%	6	-11%	-1%	?	4%
Cc1ccccc1/C=C\c1nc2ccccc2c(=O)[nH]1	26µM*	0	3%	16µM*	-5%	?
Cc1ccccc1Nc1c(-c2ccccn2)nc2c(C)cccn12	?	-12	7.9µM*	?	4µM*	?
c1ccc(Nc2nc(NCc3ccco3)nc3nccnc23)cc1	-3%	/	/	-26%	/	/
COc1cccc(NC(=O)c2ccc3c(c2)CCCC3)c1	?	?	-12%	?	0%	?
Cc1ccc(NC(=O)CN(C)C(=O)Cc2ccc(Cl)cc2Cl)cc1	2%	-27	8%	-24%	5%	-2%
CC(=O)Nc1cccc(C(=O)OCC(=O)N2CCN(C(=O)COC(=O)c3cccc(NC(C)=O)c3)CC2)c1	-4%	-2	/	-1%	/	/
COc1ccc(/C=N/N2CCN(C3c4ccccc4-c4ccccc43)CC2)cc1O	?	-26	-13%	18µM*	27%	-13%
COc1cccc(-c2cc(C(=O)Nc3cccnc3)c3ccccc3n2)c1	?	-7	0%	?	45%	?
CC(=O)c1ccc(-c2cccc(-c3cc(=O)oc4ccc(C(C)(C)C)cc34)c2)cc1	?	-30	9%	?	-2%	-20%
CN(C)C(=O)c1cccc(-c2cnc3c(NC=O)cc(-c4cccc(C(F)(F)F)c4)cn23)c1	8.2µM*	0	/	8.2µM*	/	/
Cc1ccc(C2=NC(c3ccccc3)=Nc3ccc(Cl)cc3N2)cc1	?	/	/	23µM*	/	/
CNC(=S)NC1CC2CCC(C1)N2Cc1ccccc1 (stereo unspecified)	-4%	9	0%	-4%	-14%	7%
CC[n+]1c(/C=C/C=C/N(C(C)=O)c2ccccc2)sc2ccccc21	?	0	-14%	21µM*	40%	-13%
Cc1noc(C)c1-c1ccc(C(=O)NC2CCCCC2)c2occc12	16µM*	-7	/	15µM*	/	/
Cc1ccc(NC(=O)COC(=O)c2ccc(Cl)cc2)cc1S(=O)(=O)N(C)C	?	-4	9%	?	13%	?
CC1CN(C(=O)c2ccc(S(=O)(=O)Nc3ccccc3F)cc2)CC(C)O1 (stereo unspecified)	6%	-2	/	-5%	/	29%
CN1/C(=C\P(=O)(N(C)C)N(C)C)C(C)(C)c2ccccc21	5.8µM*	-11	7.9µM*	3.7µM*	-39%	-1%
CCOC(=O)C1(CCOc2ccccc2)CCN(Cc2ccc(-n3cccn3)cc2)CC1	?	4	-6%	16µM*	23%	?
C/C(CCc1ccc2c(c1)OCO2)=N\NC(=O)c1ccc(C)cc1C	1%	-10	-2%	2.9µM*	1%	?
SMILES	TDP1 cell CPT	IL-1B inflam inh	Gal4-VP16 FLuc	DT40 TDP1 no CPT	RORgamma inh	ELG1 DNA repair
COC(=O)c1cnn(-c2ccccc2)c1C(OC)OC	7%	5	-6%	0%	?	?
Cc1ccc(-c2[nH]c3ccccc3c2C(C[N+](=O)[O-])c2ccco2)cc1 (stereo unspecified)	?	-1	22µM*	?	3%	?
Cc1ccncc1C(=O)O	/	/	-3%	/	10%	/
Cc1cnc(C2OCCO2)c2cccc([N+](=O)[O-])c12	-18%	-19	/	?	/	/
COc1ccc(NS(=O)(=O)c2cccc(C(=O)NNC(=O)c3ccc(Br)o3)c2)cc1	-53%	-13	/	5.8µM*	/	-28%
CCOC(=O)c1c(C)oc2nc(C)nc(NCCCN3CCN(c4ccccc4)CC3)c12	-17%	/	/	-2%	/	/
CCOc1ccc(-n2c(SCC(=O)N3CCCc4ccccc43)nc3c([nH]c4ccccc43)c2=O)cc1	-24%	/	/	-13%	/	/
CCCCn1nnnc1C(c1ccccc1)N1CCN(c2ccc(C(F)(F)F)cn2)CC1 (stereo unspecified)	?	?	/	18µM*	/	/
CCn1cc(Cl)c(C(=O)N2N=C3/C(=C/c4cccs4)CCCC3C2c2cccs2)n1 (stereo unspecified)	18µM*	?	-16%	?	?	?
Cc1ccc(-n2c3nc(=O)[nH]c(=O)c-3cc3cc([N+](=O)[O-])ccc32)cc1	5.8µM*	-107*	?	5.2µM*	?	?
